Bioassay records (PubChem)
Most compounds without a hit are left out; they make up all but 4.8% or so of the library.
DAX1 inh-1 – DAX1 (NR0B1) inhibition, primary screen; HEK293T StAR-luciferase reporter, SF-1/DAX-1 repression relief; inhibition, % at 6.8 µM; 370,000 compounds, 1.1% hits;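 active = inhibition above the mean over all tested compounds plus 3 SD, cut at about 3.6% in these data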;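 note: 0% = DAX-1 cells with DMSO and 100% = cells lacking DAX-1 with DMSO; higher inhibition means more luminescence from relief of DAX-1 repression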
hgDAF-12 ag – hgDAF-12 agonism, primary luciferase screen | HEK293 GAL4-hgDAF12 UAS-luciferase reporter, agonist luminescence; normalized to butyrate control | activation, % at 6.8 µM | 370,000 compounds, 1.8% hits | AID 687014;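 active = activation above a cutoff set at the mean of all screened compounds plus 3 SD, cut at about 10% in these data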;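 note: 0% = DMSO wells and 100% = sodium butyrate wells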
SMARCA2 activ – SMARCA2 function activation, primary screen; MG213 cells, MMTV-luciferase reporter, dexamethasone, overnight; activation, % at 9.1 µM; 370,000 compounds, 1% hits; in the data active = activation above about 7.8%;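 note: 0% = vehicle wells and 100% = reference activator wells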
ssDAF-12 act – activators of S. stercoralis DAF-12 nuclear receptor | 370,000 compounds, 1% hits | HEK293 ssDAF-12/GRIP1 lit1-tk-luc reporter, luminescence; % of 3 µM dafachronic acid response | activation, % at 6.8 µM;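 active = activation above the mean over all tested compounds plus 3 SD, cut at about 0.9% in these data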;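 note: 0% = DMSO-only wells and 100% = 3 µM delta7-dafachronic acid wells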
DAX1 inh-2 – inhibitors of human orphan nuclear receptor DAX1 (NR0B1); P51843; 340,000 compounds, 0.99% hits; inhibition, % at 6.75 µM; HEK293 Gal4-DAX1 luciferase reporter, luminescence;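 active = inhibition above the mean over all tested compounds plus 3 SD, cut at about 4.2% in these data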;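 note: 0% = DAX1-transfected cells with DMSO and 100% = empty-vector control cells with DMSO; inhibition shows as a rise in luminescence from relieved DAX1 repression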
Target sequence (P51843 207-470 limits assumed): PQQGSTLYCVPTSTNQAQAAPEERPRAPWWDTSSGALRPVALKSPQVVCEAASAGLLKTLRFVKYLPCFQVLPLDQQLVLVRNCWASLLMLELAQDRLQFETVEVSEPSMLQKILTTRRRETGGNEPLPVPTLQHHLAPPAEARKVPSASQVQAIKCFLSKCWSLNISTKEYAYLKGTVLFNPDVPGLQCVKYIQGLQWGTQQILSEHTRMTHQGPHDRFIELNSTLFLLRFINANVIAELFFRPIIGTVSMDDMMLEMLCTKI
hcDAF12 agonist – activators of H. contortus DAF-12 nuclear receptor; HEK293 hcDAF-12 lit1-tk-luc reporter, luminescence; 0% DMSO, 100% Δ7-dafachronic acid; activation, % at 6.8 µM; 370,000 compounds, 1.4% hits;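 active = activation above the mean of all tested compounds plus 3 SD, cut at about 5.5% in these data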;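 note: 100% = response to 3 µM Δ7-dafachronic acid high control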
* hit, by the source's call; nt = no result shown; ! = not confirmed by another sample.

SMILES	DAX1 inh-1	hgDAF-12 ag	SMARCA2 activ	ssDAF-12 act	DAX1 inh-2	hcDAF12 agonist
Cc1cccc(C2NC(=O)c3c(sc(C)c3C)N2)c1O (stereo unspecified)	0	2	0	1.4*	1	4
COC(=O)C[C@@H]1CC[C@H]2[C@@H](COc3ccc(NS(=O)(=O)c4ccccc4F)cc3C(=O)N2C)O1	0	-1	0	-1	nt	0
COC(=O)C1=C(C)N(Cc2ccccc2C(F)(F)F)C(=NCc2ccccc2C(F)(F)F)NC1c1ccc(C(F)(F)F)cc1 (stereo unspecified)	0	4	-3	0	nt	0
COc1ccc(-n2c(COc3ccccc3)nnc2SCc2nc3ccccc3[nH]2)cc1	1	-1	-3	-1	nt	0
COCCCNc1nc2c(c(=O)[nH]c(=O)n2C)n1CCCc1ccccc1	-1	1	7.9*	-1	0	-1
Cc1ccc(Cc2c(C(C)(C)C)nc3cc(C)c(Br)c(C)n23)cc1	-1	2	0	1.2*	nt	4
CC(/C=N/NC(=O)c1ccccc1F)c1ccccc1 (stereo unspecified)	2	11*	2	0	6.6*	2
O=C(O)CSc1nc2c(c(C(F)(F)F)n1)CCCC2	0	1	-2	-1	5.1*!	0
CCc1nc2ccc(C(=O)NCc3ccc(OC)cc3)cn2c1N(CCC(C)C)CCN(C)C	1	1	-4	1.2*	nt	2
O=C(c1cc(-c2ccc(F)cc2)on1)N1CCOCC1	2	13*	6	0	0	3
Cc1nc(C)c(-c2csc(Nc3ccc(O)cc3C)n2)s1	-1	-3	3	-1	0	-3
Cc1cc2nc(-c3cccc(Br)c3)c(CC3CCCCC3)n2c(C)c1Br	1	2	6	1.6*	nt	2
COC(=O)[C@]12C[C@H](CC(=O)N3CCOCC3)C(=O)N(CCc3ccc(OC)c(OC)c3)C1=C[C@H](C1CCCC1)O[C@@H]2C	0	3	4	-2	nt	-1
COc1ccc(-c2noc(-c3cccc(Cl)c3)n2)cc1OC	0	3	0	-2	0	-2
O=C(COc1ccc(Br)cc1)NCc1cn2ccccc2n1	0	5	-2	0	-1	-2
Cc1ccc2[nH]c(SCC(=O)N3CCOCC3)nc2c1C	0	9	4	0	3	5.7*
CCC(=O)N1N=C(c2ccc(NS(C)(=O)=O)cc2)CC1c1ccc(N(C)C)cc1 (stereo unspecified)	0	13*	5	-1	-1	1
Cc1ccc(OCc2nc(-c3ccccc3)no2)cc1	1	9	4	0	4.8*	2
CC(=O)Nc1nc2ncccn2c1-c1ccccc1	0	-1	5	-1	nt	-2
COc1ccc(-n2c(=S)[nH]c(=O)c3cccnc32)cc1	0	0	-1	-1	7.2*	0
CCOC(=O)c1c(C)nc(C)c(C(=O)OCC)c1-c1ccccc1	nt	nt	nt	nt	1	nt
CCc1cc(=O)oc2cc(OCC(=O)N3CCC(C(=O)O)CC3)ccc12	-1	7	-5	-1	4.6*	0
Cc1ccccc1C=O	0	2	0	-1	1	0
O=C(O)C1C2CCC(C2)C1C(=O)Nc1ccccc1 (stereo unspecified)	0	-1	-3	-1	4.3*	0
COc1cc(NC(=S)NC(=O)C(C)C)ccc1NC(=O)c1cc2ccccc2o1	0	-2	2	-2	1	0
SMILES	DAX1 inh-1	hgDAF-12 ag	SMARCA2 activ	ssDAF-12 act	DAX1 inh-2	hcDAF12 agonist
Cc1ccc2c(c1)CCCN2CC(=O)N(C)c1c(N)n(Cc2ccccc2)c(=O)[nH]c1=O	-1	0	-3	1.3*	1	2
Cc1ccccc1CNC(=O)C1CCC(CNS(=O)(=O)c2cccc3cccnc23)CC1 (stereo unspecified)	-1	1	4	-1	nt	-2
Cc1csc(NC(=O)C2CC(=O)N(c3ccc(C)c(C)c3)C2)n1 (stereo unspecified)	-1	0	-3	1.6*	0	-1
COc1cc2c(cc1CNC[C@H]1O[C@@H](n3cc(C)c(=O)[nH]c3=O)C[C@@H]1O)OCO2	0	1	-3	-1	5.0*	1
O=C(Nc1ccc(F)cc1)c1ccccc1F	2	4	3	-1	1	6.3*
Nc1ccc2c(c1)sc1ccccc12	2	11*	5	-1	1	3
O=C(Cc1cccs1)NC1CCCCN(Cc2ccc(Cl)cc2)C1=O (stereo unspecified)	-1	1	-2	-1	nt	1
Cc1ccccc1NC(=O)Nc1ccc(C(F)(F)F)cc1	1	11*	-3	0	1	0
CCOC(=O)c1c(Nc2ccc(OC)cc2)n[nH]c1C	4.3*	8	7	0	nt	1
O=C(NCC1CCN(C(=O)C(=O)c2cc3ccccc3o2)CC1)c1cccnc1	1	-2	-6	-1	nt	-1
O=C(COc1ccc([N+](=O)[O-])cc1Cl)N1CCc2ccccc21	4.4*	9	5	1	1	5
CC1(C)Cc2c(c(N3CCOCC3)nc3sc(C(=O)Nc4cccc(Cl)c4)c(N)c23)CO1	0	3	2	-1	0	0
COc1ccc(OCc2cc(C(=O)NC(C)Cc3cccnc3)no2)c(Cl)c1 (stereo unspecified)	-1	1	-4	-1	-1	-2
CCOc1ccc(CCN2C(=S)N([C@@H](Cc3ccc(O)cc3)CN3CCC[C@@H]3CN3C(=S)NC[C@@H]3CC(C)C)C[C@@H]2CC(C)C)cc1	-1	2	2	-1	nt	-1
CC(=O)c1ccc(NC(=O)C2CCCN2S(=O)(=O)c2ccc(F)cc2)cc1 (stereo unspecified)	0	2	-1	-2	-1	-3
CCC(C)(C(=O)NC1CCCCC1)N(Cc1cccs1)C(=O)c1ccc(=O)[nH]c1 (stereo unspecified)	-1	-1	-4	-1	4.7*	0
CCOc1ccc2nc(N3C(=O)/C(=C/c4ccccc4)NC3=S)sc2c1	2	10	1	0	5.1*	3
C[C@@H]1CCCCO[C@@H](CN(C)C(=O)c2ccncc2)[C@@H](C)CN([C@H](C)CO)C(=O)c2cc(NC(=O)Cc3ccccc3)ccc2O1	-1	11*	-2	-1	1	0
COc1ccc2cc3cc(C(=O)NCCCN4CCc5ccccc5C4)sc3nc2c1	1	5	3	0	1	1
O=C(CCCc1cccs1)Nc1nc2c(s1)CCCC2	2	5	3	1.0*	4	4
O=C(Nc1ccc(Br)c(Cl)c1)c1ccco1	1	11*	0	0	4	4
O=C(Nc1ccccc1C(=O)Nc1ccccc1)c1ccccc1F	0	0	-2	-1	0	0
